Eight compounds from ChEMBL document CHEMBL3988442, “University of Dundee, Small-Polar-MMV Screening Library” (2021) can be followed below.

Holding throughout (design): scale not given: direction of the effect not stated beside the values
Test [1] addresses Protein translocase subunit SecA (Escherichia coli (strain K12)) (UniProt P10408). Nature of the test: Assay to Identify E. coli SecA ATPase Inhibitors. It is filed as functional. Conditions: 30 µM.
For test [2], the target named is T1, Ubiquitin-activating enzyme e1, putative (Leishmania donovani (strain BPK282A1)) (UniProt E9BSI1).
T1 sequence (whole entry): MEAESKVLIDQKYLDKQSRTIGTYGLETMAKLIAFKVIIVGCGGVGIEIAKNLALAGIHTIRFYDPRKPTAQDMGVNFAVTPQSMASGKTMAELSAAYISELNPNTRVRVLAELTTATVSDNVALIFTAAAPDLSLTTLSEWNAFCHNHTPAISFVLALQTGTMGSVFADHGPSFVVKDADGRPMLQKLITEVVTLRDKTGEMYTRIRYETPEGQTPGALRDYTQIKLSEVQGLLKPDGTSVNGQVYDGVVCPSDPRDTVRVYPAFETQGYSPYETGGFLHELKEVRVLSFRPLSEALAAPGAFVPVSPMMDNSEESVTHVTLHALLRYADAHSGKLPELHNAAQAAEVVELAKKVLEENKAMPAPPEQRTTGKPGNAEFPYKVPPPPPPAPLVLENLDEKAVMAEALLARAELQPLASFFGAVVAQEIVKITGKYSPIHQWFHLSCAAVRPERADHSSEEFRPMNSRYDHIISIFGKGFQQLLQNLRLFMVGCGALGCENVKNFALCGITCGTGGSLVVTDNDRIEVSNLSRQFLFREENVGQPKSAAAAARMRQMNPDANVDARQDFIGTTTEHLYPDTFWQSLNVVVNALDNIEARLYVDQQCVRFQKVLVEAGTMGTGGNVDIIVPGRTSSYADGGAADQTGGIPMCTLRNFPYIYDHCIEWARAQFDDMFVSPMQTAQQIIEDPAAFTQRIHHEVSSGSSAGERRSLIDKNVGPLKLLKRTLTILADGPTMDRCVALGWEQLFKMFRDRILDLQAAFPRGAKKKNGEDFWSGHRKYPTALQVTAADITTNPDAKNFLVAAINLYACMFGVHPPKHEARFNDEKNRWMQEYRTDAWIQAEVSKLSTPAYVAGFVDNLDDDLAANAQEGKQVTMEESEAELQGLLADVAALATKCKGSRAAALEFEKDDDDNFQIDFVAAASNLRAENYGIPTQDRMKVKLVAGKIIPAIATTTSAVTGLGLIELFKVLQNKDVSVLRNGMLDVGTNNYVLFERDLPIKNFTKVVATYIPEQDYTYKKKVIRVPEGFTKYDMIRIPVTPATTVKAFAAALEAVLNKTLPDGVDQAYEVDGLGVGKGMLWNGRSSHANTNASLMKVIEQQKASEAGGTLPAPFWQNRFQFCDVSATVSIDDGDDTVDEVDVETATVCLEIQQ
Briefly: Leishmania donovani Ubiquitin Activating Enzyme (LdE1). It is filed as functional. As to conditions: 30 µM.

Test [3] has as its target AMP-activated protein kinase, AMPK (Homo sapiens) (UniProt P54646+O43741+P54619+Q9UGJ0+Q9Y478+Q13131+Q9UGI9). Briefly: AMP-dependent Kinase enzyme assay. An in vitro enzyme assay that detects ADP turnover that is directly proportional to AMPK activity. This uses naive AMPK that is activated during the assay with MK-8722. Conditions: 30 µM. The test is classed as functional.

Test [4] deals with Sialic acid-binding Ig-like lectin 9 (Homo sapiens) (UniProt Q9Y336). Briefly: Hs-Siglec9 ALPHAscreen SOP 20170721. Conditions: 10 µM. Background: Alpha assays give light when donor and acceptor beads are brought close together.
For the next test, the system named is Trypanosoma cruzi. Nature of the test: Trypanosoma cruzi phosphomannomutase and mannose-1-phosphate guanylyltransferase assay. As to conditions: 10 µM. The test is classed as functional.
For test [5], the target named is T2, Arginase-2, mitochondrial (Homo sapiens) (UniProt P78540).
T2 sequence (whole entry): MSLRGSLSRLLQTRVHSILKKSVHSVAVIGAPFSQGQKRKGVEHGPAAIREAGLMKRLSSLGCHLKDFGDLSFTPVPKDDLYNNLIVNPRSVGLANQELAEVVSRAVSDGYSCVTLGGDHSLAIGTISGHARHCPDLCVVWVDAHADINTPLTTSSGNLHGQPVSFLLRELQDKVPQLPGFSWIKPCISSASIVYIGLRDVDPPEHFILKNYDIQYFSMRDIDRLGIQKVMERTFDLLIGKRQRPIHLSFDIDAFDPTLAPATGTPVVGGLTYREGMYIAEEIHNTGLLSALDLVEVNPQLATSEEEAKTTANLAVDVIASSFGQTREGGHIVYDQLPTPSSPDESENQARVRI
Briefly: in vitro enzyme assay to detect the production of urea directly proportional to the activity of Arginase II. Note: in the data most compounds retested in dose-response had high values. The test is classed as functional. Conditions: 33.3 µM.

The target in test [6] is T3, Proteasome subunit beta (Trypanosoma cruzi) (UniProt O96673).
T3 sequence (whole entry): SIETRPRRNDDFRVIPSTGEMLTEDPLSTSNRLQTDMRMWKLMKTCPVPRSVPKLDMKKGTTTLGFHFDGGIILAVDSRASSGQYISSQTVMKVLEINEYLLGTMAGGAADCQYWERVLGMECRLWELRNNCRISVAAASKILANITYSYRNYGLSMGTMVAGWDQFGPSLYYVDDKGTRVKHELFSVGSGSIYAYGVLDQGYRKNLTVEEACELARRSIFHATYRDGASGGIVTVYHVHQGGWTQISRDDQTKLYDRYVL
Briefly: Trypanosoma cruzi proteasome chymotrypsin-like activity (TcProtChymo) assay. Note: in the data most compounds retested in dose-response had high values. The test is classed as functional. Conditions: 9.37 µM.

The species entered for another test is Homo sapiens. Briefly: To identify inhibition of the IFN signalling (Jak-Stat) pathway via expression of an eGFP reporter gene under the control of an IFN-stimulated response element (ISRE) containing MxA promoter. Conditions: 30 µM. The test is classed as functional. Background: In a reporter assay the amount or activity of a reporter protein is the signal.

In test [7] the target is T4, Tyrosyl-tRNA synthetase, putative (Trypanosoma cruzi (strain CL Brener)) (UniProt Q4DSP6).
T4 sequence (whole entry): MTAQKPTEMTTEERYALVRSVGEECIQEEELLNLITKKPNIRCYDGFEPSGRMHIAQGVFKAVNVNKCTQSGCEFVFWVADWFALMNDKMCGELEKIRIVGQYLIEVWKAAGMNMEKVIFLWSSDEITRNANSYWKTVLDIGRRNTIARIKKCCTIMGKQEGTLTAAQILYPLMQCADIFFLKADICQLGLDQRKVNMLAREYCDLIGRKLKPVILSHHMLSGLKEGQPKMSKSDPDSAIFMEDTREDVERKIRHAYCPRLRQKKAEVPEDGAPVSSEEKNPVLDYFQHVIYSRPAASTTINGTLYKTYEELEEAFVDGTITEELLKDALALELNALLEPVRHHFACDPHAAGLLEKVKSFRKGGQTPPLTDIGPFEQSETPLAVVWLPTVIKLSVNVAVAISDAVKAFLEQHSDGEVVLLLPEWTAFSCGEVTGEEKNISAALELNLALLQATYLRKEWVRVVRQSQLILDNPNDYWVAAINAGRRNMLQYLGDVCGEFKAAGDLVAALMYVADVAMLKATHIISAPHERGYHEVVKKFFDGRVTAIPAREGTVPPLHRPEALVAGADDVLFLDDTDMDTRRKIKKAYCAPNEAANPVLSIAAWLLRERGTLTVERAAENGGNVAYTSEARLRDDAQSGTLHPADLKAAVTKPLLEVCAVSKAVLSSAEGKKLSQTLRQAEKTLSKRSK
Briefly: Trypanosoma cruzi tyrosyl tRNA synthetase (TcYRS) _High Tyrosine SOP. Note: in the data most compounds retested in dose-response had high values. The test is classed as functional. Conditions: 30 µM.

Test [8] concerns the target T4, Tyrosyl-tRNA synthetase, putative (Trypanosoma cruzi (strain CL Brener)). Briefly: Trypanosoma cruzi tyrosyl tRNA synthetase (TcYRS) SOP. Conditions: 30 µM. It is filed as functional.
For test [9], the target named is Chromo domain-containing protein 1 (Saccharomyces cerevisiae (strain ATCC 204508 / S288c) (Baker's yeast)) (UniProt P32657). Nature of the test: ScCHD-1 Enzyme Inhibition Assay. Note: in the data most compounds retested in dose-response had high values. The test is classed as functional. As to conditions: 30 µM.

For some of these results: Measured potencies and affinities stand elsewhere.

Sequence of Sialic acid-binding Ig-like lectin 9 (Homo sapiens) (Q9Y336 whole entry): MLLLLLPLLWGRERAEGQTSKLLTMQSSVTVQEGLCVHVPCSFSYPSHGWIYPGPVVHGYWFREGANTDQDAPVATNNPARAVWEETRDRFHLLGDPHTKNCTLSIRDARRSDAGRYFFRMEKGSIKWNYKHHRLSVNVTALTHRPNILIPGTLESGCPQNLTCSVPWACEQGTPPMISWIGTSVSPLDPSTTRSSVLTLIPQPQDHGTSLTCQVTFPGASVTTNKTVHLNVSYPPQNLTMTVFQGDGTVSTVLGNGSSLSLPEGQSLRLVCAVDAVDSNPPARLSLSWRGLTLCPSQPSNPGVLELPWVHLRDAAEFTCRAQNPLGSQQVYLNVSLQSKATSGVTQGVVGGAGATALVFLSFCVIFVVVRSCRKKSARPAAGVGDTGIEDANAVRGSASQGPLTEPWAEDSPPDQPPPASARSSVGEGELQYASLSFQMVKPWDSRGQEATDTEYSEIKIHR
Sequence of Protein translocase subunit SecA (Escherichia coli (strain K12)) (P10408 whole entry): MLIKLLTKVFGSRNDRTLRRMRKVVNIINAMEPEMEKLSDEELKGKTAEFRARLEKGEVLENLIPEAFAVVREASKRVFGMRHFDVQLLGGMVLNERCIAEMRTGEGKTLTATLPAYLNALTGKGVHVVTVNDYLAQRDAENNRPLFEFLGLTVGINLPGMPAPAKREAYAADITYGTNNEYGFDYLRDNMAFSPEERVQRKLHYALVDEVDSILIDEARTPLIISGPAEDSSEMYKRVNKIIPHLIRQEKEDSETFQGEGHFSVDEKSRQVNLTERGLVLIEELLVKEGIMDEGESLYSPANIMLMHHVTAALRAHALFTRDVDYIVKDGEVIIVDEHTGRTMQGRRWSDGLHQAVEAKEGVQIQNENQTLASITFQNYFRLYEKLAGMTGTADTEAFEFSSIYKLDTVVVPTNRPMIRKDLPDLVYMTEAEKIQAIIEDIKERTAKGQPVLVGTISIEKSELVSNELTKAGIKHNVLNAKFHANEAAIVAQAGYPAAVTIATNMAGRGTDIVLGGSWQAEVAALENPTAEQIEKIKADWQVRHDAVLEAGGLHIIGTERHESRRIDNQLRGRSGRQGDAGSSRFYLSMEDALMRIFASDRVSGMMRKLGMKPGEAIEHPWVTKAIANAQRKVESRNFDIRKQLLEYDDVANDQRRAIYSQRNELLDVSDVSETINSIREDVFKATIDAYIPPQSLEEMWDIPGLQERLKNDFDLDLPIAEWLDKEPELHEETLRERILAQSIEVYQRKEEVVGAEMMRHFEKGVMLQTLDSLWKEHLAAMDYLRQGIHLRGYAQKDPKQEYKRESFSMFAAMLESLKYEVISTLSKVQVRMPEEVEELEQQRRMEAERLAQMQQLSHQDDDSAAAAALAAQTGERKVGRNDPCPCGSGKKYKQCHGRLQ
Sequence of Chromo domain-containing protein 1 (Saccharomyces cerevisiae (strain ATCC 204508 / S288c) (Baker's yeast)) (P32657 whole entry, the tested form may be a part): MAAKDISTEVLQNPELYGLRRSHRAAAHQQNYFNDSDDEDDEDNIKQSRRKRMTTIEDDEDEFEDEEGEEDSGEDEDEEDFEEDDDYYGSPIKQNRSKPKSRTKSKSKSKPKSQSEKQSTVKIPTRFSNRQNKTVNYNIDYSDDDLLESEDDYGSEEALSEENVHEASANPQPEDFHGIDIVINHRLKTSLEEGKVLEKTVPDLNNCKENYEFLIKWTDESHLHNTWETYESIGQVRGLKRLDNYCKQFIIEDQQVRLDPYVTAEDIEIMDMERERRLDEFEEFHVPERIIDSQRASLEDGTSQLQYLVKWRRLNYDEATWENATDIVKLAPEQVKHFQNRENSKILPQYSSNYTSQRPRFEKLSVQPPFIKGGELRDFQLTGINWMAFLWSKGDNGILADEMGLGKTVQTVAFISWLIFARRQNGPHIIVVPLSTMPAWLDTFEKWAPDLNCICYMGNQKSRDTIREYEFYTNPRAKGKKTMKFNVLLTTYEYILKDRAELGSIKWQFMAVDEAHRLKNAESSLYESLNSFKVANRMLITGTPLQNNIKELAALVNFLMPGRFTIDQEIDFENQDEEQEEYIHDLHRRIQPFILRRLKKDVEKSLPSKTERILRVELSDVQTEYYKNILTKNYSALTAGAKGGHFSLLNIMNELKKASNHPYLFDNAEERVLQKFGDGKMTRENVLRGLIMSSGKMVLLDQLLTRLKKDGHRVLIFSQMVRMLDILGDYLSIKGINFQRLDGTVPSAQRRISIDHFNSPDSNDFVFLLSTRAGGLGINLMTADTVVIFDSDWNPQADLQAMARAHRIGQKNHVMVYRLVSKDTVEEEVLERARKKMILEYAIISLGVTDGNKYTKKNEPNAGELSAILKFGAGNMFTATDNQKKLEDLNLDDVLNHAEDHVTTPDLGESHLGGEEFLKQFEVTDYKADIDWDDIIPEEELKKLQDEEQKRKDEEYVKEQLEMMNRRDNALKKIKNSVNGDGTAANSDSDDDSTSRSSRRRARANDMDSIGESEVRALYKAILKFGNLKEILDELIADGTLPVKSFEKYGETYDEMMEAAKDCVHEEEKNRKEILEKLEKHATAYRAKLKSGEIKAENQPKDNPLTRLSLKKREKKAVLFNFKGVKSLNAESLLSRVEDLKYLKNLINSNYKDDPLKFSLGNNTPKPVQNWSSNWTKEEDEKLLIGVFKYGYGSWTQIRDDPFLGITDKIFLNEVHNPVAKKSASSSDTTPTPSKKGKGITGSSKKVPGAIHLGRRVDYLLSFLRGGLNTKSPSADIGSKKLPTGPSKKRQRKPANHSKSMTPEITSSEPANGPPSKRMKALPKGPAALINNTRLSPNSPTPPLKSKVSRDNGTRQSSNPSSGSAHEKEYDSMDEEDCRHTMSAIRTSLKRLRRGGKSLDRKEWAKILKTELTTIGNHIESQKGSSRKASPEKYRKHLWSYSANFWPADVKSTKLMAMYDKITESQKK

Turning to `Cc1ccoc1C(=O)N1C[C@H]2CCC[C@@]2(COCc2ccncc2)C1`, the Percent Effect in test [1] is -1.22%; in test [2] it was 18.2%; in test [3] it was -2.61%; in test [4], 3.02%; in the test on Trypanosoma cruzi, 2.66%; in test [5], -3.23%. In addition, the Percent Effect in test [6] is -2.44%; in the test listed under Homo sapiens, 1.6%; in test [7], 5.29%; in test [8], 11.5%; in test [9], -4.37%.
On to `Cc1ccc(C(=O)N2Cc3ccccc3C2)cc1N1CCNC1=O`, for which the Percent Effect in [1] is -6.25%; in test [2] it was 2.67%; in [3] it was 0.516%; in test [4], 9.14%; with Trypanosoma cruzi, 7.89%; in test [5], -3.12%. The Percent Effect in test [6] was 16.2%; in the test listed under Homo sapiens, -13.9%; in [7], 7.1%; in test [8], 13.6%; in test [9], -6.92%.
For `CS(=O)(=O)N1CC[C@]2(C[C@@H](OCC3CCC3)CO2)C1`, the Percent Effect in [1] is -3.98%; in test [2] it was 16.2%; in test [3], -8.34%; in test [4] it was 20.7%; in the test on Trypanosoma cruzi, 2.64%; in test [5] it was 1.24%. For the same compound, the Percent Effect was 11.6% in [6]; -1.67% in the test listed under Homo sapiens; 5.38% in [7]; 18.5% in [8]; -5.25% in test [9].
Turning to `O=C(CN(Cc1ccccc1)CC1CCOCC1)Nc1nccs1`, the Percent Effect in test [1] is -4.59%; in test [2] it was 0%; in test [3], 0.406%; in test [4] it was 1.15%; in the test with Trypanosoma cruzi, -4.17%; in [5], 0.399%. In addition, the Percent Effect was 4.2% in test [6]; -3.27% in the test listed under Homo sapiens; 6.25% in test [7]; 11.1% in test [8]; -0.498% in test [9].
`Cc1nnc2n1CCN(Cc1csc(Cc3ccccc3)n1)C2`: the Percent Effect is -5.45% in test [1]; 5.41% in [2]; -7.1% in [3]; 3.42% in test [4]; 3.25% with Trypanosoma cruzi; 4.62% in [5]. Moreover, the Percent Effect in test [6] is 3.41%; in the test listed under Homo sapiens, 8.73%; in [7] it was 8.91%; in test [8], 15.8%; in test [9], -1.48%.
Take `Cc1nc(CNCC2CCCN2c2cccnn2)no1` (stereo not drawn): the Percent Effect in test [1] is -3.3%; in test [2] it was -13%; in test [3] it was -11.2%; in test [4], -6.04%; in the test on Trypanosoma cruzi it was 8.32%; in test [5], -6.53%. The Percent Effect in test [6] is 15.6%; in the test filed under Homo sapiens, -2.13%; in [7], 9.52%; in test [8], 14.1%; in test [9], -23.1%.
In the case of `CC(c1nc(C2CC2)no1)N1CCN(CCOCC(F)(F)F)CC1` (stereo not drawn), the Percent Effect in test [1] was -1.74%; in test [2] it was -2.7%; in [3], -7.35%; in [4] it was 10.2%; in the test with Trypanosoma cruzi, 1.95%; in test [5], -0.185%. Further, the Percent Effect in test [6] was determined as 1.08%; in the test listed under Homo sapiens, 21%; in [7] it was 2.97%; in test [8], 11%; in test [9], 1.39%.
`Cc1cnn(C2CN(CC(O)c3ccc(F)cc3)C2)c1` (stereo not drawn): the Percent Effect in test [1] was 1.74%; in test [2], -2.67%; in test [3], -7.34%; in [4], 3.97%; in the test on Trypanosoma cruzi it was 2.82%; in [5], 8.33%. The Percent Effect amounted to 3.31% in test [6]; 17.9% in the test listed under Homo sapiens; 6.01% in test [7]; 13.6% in test [8]; 105% in test [9].
